Laboratory results reported in PubChem BioAssay.

What follows are compounds tested against Torsin-1A (Homo sapiens) (UniProt O14656) (assay: torsin A binders from cell lysate, primary screen, small-molecule microarray, wild-type, 635/667 nm (AID 1149)). Conditions: COS7 hTOR1A-WT lysate, 635 nm fluorescence, higher = more signal.
Torsin-1A (Homo sapiens), sequence (O14656 whole entry, looked up): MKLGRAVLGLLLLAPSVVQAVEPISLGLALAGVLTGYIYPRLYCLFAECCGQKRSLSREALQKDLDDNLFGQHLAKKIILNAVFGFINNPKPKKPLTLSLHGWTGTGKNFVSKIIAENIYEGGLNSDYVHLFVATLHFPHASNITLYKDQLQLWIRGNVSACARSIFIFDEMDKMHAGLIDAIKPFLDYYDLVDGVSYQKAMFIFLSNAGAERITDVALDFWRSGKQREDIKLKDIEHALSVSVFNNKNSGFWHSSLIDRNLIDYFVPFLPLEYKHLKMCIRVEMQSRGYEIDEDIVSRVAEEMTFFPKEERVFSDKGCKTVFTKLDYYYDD

Going from `Cc1ccc(C(C)CC(O)C2C=CC3C(=O)N(c4ccccc4)C(=O)C3N2Nc2ccc([N+](=O)[O-])cc2)o1` (stereo not drawn) to `CCCCC(O)C1C=CC2C(=O)N(c3ccccc3)C(=O)C2N1Nc1ccccc1F` (stereo not drawn), the composite z-score rises from -0.344 to 0.31.

Compared with `COCCOC(=O)N1C(=O)[C@@]2(c3cc(C#CCCO)ccc31)[C@H](C(=O)Nc1nc3ccccc3s1)[C@H]1C(=O)O[C@H](c3ccccc3)[C@H](c3ccccc3)N1[C@@H]2c1ccc(OCCO)cc1`, `[N-]=[N+]=NCc1ccccc1[C@H]1OC(c2ccc(OCCCO)cc2)=N[C@@]1(Cc1ccccc1)C(=O)NCc1ccccc1` is lower in composite z-score: 0.367 for the first, 0.247 for the second.

Going from `[N-]=[N+]=Nc1ccccc1C[C@]1(C(=O)NCC(O)CO)N=C(c2ccc(OCCCO)cc2)O[C@H]1c1ccccc1N=[N+]=[N-]` (stereo partly drawn) to `C=C(CCCC)/C(=C/C[C@@H](OC(C)=O)c1ccccc1OCCO)c1cnc2ccccc2c1`, the composite z-score rises from -0.0376 to 1.11.

Going from `OC([C@@H]1CC(c2ccccc2)=NO1)[C@H]1CC(c2ccccc2)=NO1` (stereo partly drawn) to `O=C(NCc1ccccc1)[C@@H]1c2ccccc2C(=O)N(CC23CC4CC(CC(C4)C2)C3)[C@H]1c1ccc(CO)cc1`, the composite z-score rises from 0.0801 to 0.239.

These compounds were tested against Torsin-1A (Homo sapiens) (UniProt O14656) (assay: small-molecule binders of mutant TOR1A in lysate, primary screen, cell lysate, small-molecule microarray, COS7 lysate, 635/667 nm fluorescence (AID 1150;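 further: score pools 667 nm emission and signal to noise measuring lysate protein binding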)). Conditions: COS7 hTOR1A mutant lysate, 635 nm fluorescence, higher = more signal.

Going from `O=C1C2C=CC(C(O)C3CCCCC3)N(Nc3ccc([N+](=O)[O-])cc3)C2C(=O)N1c1ccccc1` (stereo not drawn) to `Cc1ccc(C(C)CC(O)C2C=CC3C(=O)N(c4ccccc4)C(=O)C3N2Nc2ccc([N+](=O)[O-])cc2)o1` (stereo not drawn), the composite z-score rises from -0.199 to 0.222.

First: C=CCNC(=O)[C@H]1[C@@H]2C(=O)O[C@@H](c3ccccc3)[C@@H](c3ccccc3)N2[C@@H](c2ccc(OCCO)cc2)[C@]12C(=O)N(C(=O)OCCOC)c1ccccc12
Second: C=CCNC(=O)[C@@H]1[C@H]2C(=O)O[C@H](c3ccccc3)[C@H](c3ccccc3)N2[C@H](c2ccccc2OCCO)[C@@]12C(=O)N(C(=O)OCCOC)c1ccc(C#CCNC(N)=O)cc12
The composite z-score of the first is lower: 0.497 for the first, 0.697 for the second.

Compared with `O=C1C2C=CC(C(O)c3c(F)cccc3Cl)N(Nc3ccccc3)C2C(=O)N1c1ccccc1` (stereo not drawn), `CCCCC(O)C1C=CC2C(=O)N(c3ccccc3)C(=O)C2N1Nc1ccccc1F` (stereo not drawn) is lower in composite z-score: 0.836 for the first, 0.129 for the second.

Compared with `CC(C)c1ccc(NN2C(C(O)c3cc(C(F)(F)F)cc(C(F)(F)F)c3)C=CC3C(=O)N(c4ccccc4)C(=O)C32)cc1` (stereo not drawn), `COc1ccc(CCNC(=O)[C@@]2(C)c3ccccc3C(=O)N(Cc3cc(F)cc(C(F)(F)F)c3)[C@H]2c2ccc(CO)cc2)cc1` is lower in composite z-score: 0.843 for the first, -0.0937 for the second.

First: [N-]=[N+]=NCc1ccccc1C[C@]1(C(=O)O)N=C(c2ccc(OCCCO)cc2)O[C@H]1c1ccccc1N=[N+]=[N-]
Second: [N-]=[N+]=Nc1ccccc1C[C@]1(C(=O)NCC(O)CO)N=C(c2ccc(OCCCO)cc2)O[C@H]1c1ccccc1N=[N+]=[N-] (stereo partly drawn)
The composite z-score of the first is higher: 1.39 for the first, 0.585 for the second.

Going from `O=C1O[C@H](c2ccccc2)[C@H](c2ccccc2)N2[C@H]1[C@@H](C(=O)NC[C@H](O)c1ccccc1)[C@]1(C(=O)Nc3ccccc31)[C@H]2c1ccc(OCCO)cc1` to `O=C1O[C@@H](c2ccccc2)[C@@H](c2ccccc2)N2[C@@H](c3ccc(OCCO)cc3)[C@]3(C(=O)Nc4ccccc43)[C@@H](C(=O)NC[C@H](O)c3ccccc3)[C@H]12`, the composite z-score falls from 0.492 to 0.14.

Going from `COC(=O)[C@@]1(Cc2ccc(F)cc2)[C@H]2c3cc(C(=O)N4CCCC4)n(Cc4ccc(C)o4)c3C[C@H]2CN1C(=O)c1ccccc1` to `O=C1c2ccccc2[C@](Cc2ccccc2I)(C(=O)NC2CC2)[C@H](c2ccc(CO)cc2)N1C1CCCCC1`, the composite z-score rises from 0.322 to 0.68.

Going from `COc1ccc([Si](C)(C)[C@H]2[C@H](CCn3cc([C@H](O)c4ccccc4)nn3)O[C@@]3(C(=O)N(Cc4cccc(N5CCOC5=O)c4)c4ccccc43)[C@@H]2C)cc1` to `COCCOC(=O)N1C(=O)[C@@]2(c3cc(C#CCCO)ccc31)[C@H](C(=O)Nc1nc3ccccc3s1)[C@H]1C(=O)O[C@H](c3ccccc3)[C@H](c3ccccc3)N1[C@@H]2c1ccc(OCCO)cc1`, the composite z-score rises from 0.199 to 1.42.

Compared with `C=C(/C(=C/C[C@@H](OC(C)=O)c1ccc(OCCO)cc1)c1cnc2ccccc2c1)C(C)C`, `C=C(CCCC)/C(=C/C[C@@H](OC(C)=O)c1ccccc1OCCO)c1cnc2ccccc2c1` is lower in composite z-score: 0.576 for the first, -0.438 for the second.

Going from `O=C1OCC=C[C@H]2OC34C=CCN(CCN5CCOCC5)C(=O)[C@H]3N(CCCO)C(=O)[C@@H]4[C@@H]12` (stereo partly drawn) to `CCCCCN1CC=CC23O[C@@H]4/C=C\CCCOC(=O)C4[C@H]2C(=O)N(CCCO)[C@@H]3C1=O` (stereo partly drawn), the composite z-score rises from 0.156 to 2.27.

First: C=CC[C@]1(C(=O)NCCCOC)N=C(c2ccc(OCCCO)cc2)O[C@H]1c1ccccc1N=[N+]=[N-]
Second: C=CC[C@@]1(C(N)=O)N=C(c2ccc(OCCCO)cc2)O[C@@H]1c1ccccc1CN=[N+]=[N-]
The composite z-score of the first is higher: 0.878 for the first, 0.0254 for the second.

Going from `COCC(=C=CC[C@H](O)c1ccccc1OCCO)C[C@H](O)c1cc(Cl)cc(Cl)c1O` to `COC(=O)c1c(CC[C@@H](CO)NC(=O)N2CCC[C@H]2Cn2cc(-c3ccccn3)nn2)oc(C(C)=O)c1C(=O)OC`, the composite z-score falls from 1.72 to 1.2.

First: C=CCN(Cc1ccccc1)C(=O)C(c1cccs1)N(CCOCCO)C(=O)/C=C\C(=O)O (stereo not drawn)
Second: O=C(NCc1ccccc1)[C@@]1(CCS(=O)(=O)c2ccccc2)N=C(c2ccc(OCCCO)cc2)O[C@H]1c1ccccc1
The composite z-score of the first is lower: -3.08 for the first, 1.16 for the second.

First: CCN(CC)c1ccc(N2CC=CC34O[C@@H]5/C=C\CCCOC(=O)C5[C@H]3C(=O)N(CCO)[C@@H]4C2=O)cc1 (stereo partly drawn)
Second: COc1ccc(CCN2C(=O)[C@@]3(c4ccc([N+](=O)[O-])cc4)CC(=O)N(C4CCCCC4)[C@@H]3c3ccc(CO)cc32)cc1
The composite z-score of the first is lower: -0.705 for the first, 0.128 for the second.

Compared with `COCCOC(=O)N1C(=O)[C@@]2(c3cc(C#CCCO)ccc31)[C@H](C(=O)N1CCN(c3ncccn3)CC1)[C@H]1C(=O)O[C@H](c3ccccc3)[C@H](c3ccccc3)N1[C@@H]2c1ccccc1OCCO`, `COC(=O)C(CC#Cc1ccc2c(c1)[C@]1(C(=O)N2)[C@H](c2ccc(O)cc2)N2[C@H](c3ccccc3)[C@H](c3ccccc3)OC(=O)[C@H]2[C@@H]1C(=O)Nc1nc2ccccc2s1)C(=O)OC` is higher in composite z-score: 0.829 for the first, 1.21 for the second.

First: CCOC(=O)C[C@H]1[C@H](OC(=O)c2ccc(C(=O)c3ccccc3)cc2)[C@@H](NC(=O)c2ccc(-c3ccccc3)cc2)c2cc(OCCCO)ccc2N1C(=O)c1ccccc1
Second: [N-]=[N+]=NCc1ccccc1[C@H]1OC(c2ccc(OCCCO)cc2)=N[C@@]1(Cc1ccccc1)C(=O)NCc1ccccc1
The composite z-score of the first is lower: 0.311 for the first, 0.714 for the second.

Compared with `O=C1[C@H]2C=C(Br)[C@H](C[C@@H]2OCCCCO)[C@@]12CO2`, `O=C(NCc1ccccc1)[C@@H]1c2ccccc2C(=O)N(CC23CC4CC(CC(C4)C2)C3)[C@H]1c1ccc(CO)cc1` is higher in composite z-score: 0.53 for the first, 0.654 for the second.

`OC([C@@H]1CC(c2ccccc2)=NO1)[C@H]1CC(c2ccccc2)=NO1` (stereo partly drawn) gave a composite z-score of -0.174.
